Experimental data reported in PubChem BioAssay (NCATS).
Inconclusive results are not listed. The source made the active and inactive calls. The call rests on the fitted dose curve; in most records, active means well fitted curve in the direction sought with a large enough effect; inconclusive means small, poorly fitted or top-dose-only effect, or another doubt; inactive means no such curve, though single readings can be large; an effect the other way counts as inactive or inconclusive.

Key:
[1] = biological target: Calcium and integrin-binding protein 1 (Homo sapiens) (UniProt Q99828); test: Primary qHTS for Identification of Calcium Integrin Binding Protein 1 (CIB1) Competitor (AID 1508620);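 further: GST tagged CIB1 binding a fluorescein labelled alphaIIb integrin peptide tracer; top concentration of the series differs between compounds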
Sequence of Calcium and integrin-binding protein 1 (Homo sapiens) (Q99828 whole entry, looked up): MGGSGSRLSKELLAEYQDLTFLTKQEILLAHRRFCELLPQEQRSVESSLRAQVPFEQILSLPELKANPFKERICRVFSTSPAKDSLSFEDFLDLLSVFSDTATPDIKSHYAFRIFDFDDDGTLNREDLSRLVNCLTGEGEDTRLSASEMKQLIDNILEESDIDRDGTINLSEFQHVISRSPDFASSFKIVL
How it was run: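 Fluorescence polarization competition: CIB1-GST (1 uM final) preincubated with compound 15 min at room temperature, then FITC-labeled alphaIIb peptide (100 nM final) added for another 15 min. Polarization read at Ex 480/Em 540.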

[2] = Primary qHTS for inhibitors of nuclear receptor binding SET domain protein 2 (NSD2) in an isogenic RCH-ACV NSD2 p.E1099K mutant (9B) (AID 1645876); further: nearly all actives have a fitted effect of over 70% in size
[3] = Primary qHTS for inhibitors of nuclear receptor binding SET domain protein 2 (NSD2) in an RCH-ACV wild type WT cells (2C) (AID 1645877); further: nearly all actives have a fitted effect of over 70% in size
On the % scale 0 is the no-effect control and ±100 the full control effect.

C=C1C(O)C(OC(=O)c2ccccc2)C2C(C)(C(=O)O)CCCC2(C)C1CC/C(C)=C\CO (configuration not stated)
inactive: Potency [1] | Potency [2] | Potency [3]

O=C(C[C@@H]1C(C(=O)O)=CO[C@@H](O[C@@H]2O[C@H](CO)[C@@H](O)[C@H](O)[C@H]2O)/C1=C\CO)OCCc1ccc(O)c(O)c1
inactive: Potency [1] | Potency [2] | Potency [3]

COc1cc2c(c(O)c1OC/C=C(\C)CC/C=C(/C)CCC=C(C)C)CN(C(CCC(=O)O)C(=O)O)C2=O (configuration not stated)
inactive: Potency [1] | Potency [2] | Potency [3]

Cc1occc(=O)c1O[C@@H]1O[C@H](CO[C@@H]2OC[C@](O)(CO)[C@H]2O)[C@@H](O)[C@H](O)[C@H]1O
inactive: Potency [1] | Potency [2] | Potency [3]

CCC(C)/C=C(C)/C=C/C1=CC2=C(Cl)C(=O)C(C)(OC(C)=O)C(=O)C2=CN1C(CC(=O)O)C(=O)O (configuration not stated)
inactive: Potency [1] | Potency [2] | Potency [3]

CC1=C(CC/C(C)=C/C(=O)O)[C@@]2(C)CCCC(C)(C)C2CC1=O (some centres not stated)
inactive: Potency [1] | Potency [2] | Potency [3]

C[C@@H]1O[C@@H](O[C@H]2[C@H](O)[C@@H](O[C@@H]3O[C@H](CO)[C@H](O)[C@H](O)[C@H]3O)[C@H](O[C@H]3CC[C@@]4(C)C(CC[C@]5(C)C4CC=C4[C@@H]6CC(C)(C)CC[C@]6(C(=O)O[C@@H]6O[C@H](CO)[C@@H](O)[C@H](O)[C@H]6O)CC[C@]45C)C3(C)C)O[C@@H]2C(=O)O)[C@H](O)[C@H](O)[C@H]1O (some centres not stated)
inactive: Potency [1] | activity change, negative = viability loss [2] 0.405% [at 9.23 µM] | outcome [3] inactive [at 9.23 µM]

COc1cc(/C=C/C(=O)O[C@H]2C[C@@H]3C(C(=O)O)=CO[C@@H](O[C@@H]4O[C@H](CO)[C@@H](O)[C@H](O)[C@H]4O)[C@@H]3[C@H]2C)ccc1O
inactive: Potency [1] | Potency [2] | Potency [3]

COCC1OC(n2cnc3c(=O)[nH]cnc32)C(O)C1O (configuration not stated)
inactive: Potency [1] | Potency [2] | Potency [3]

CC1CCC2C(C)(C)[C@H](O)CC[C@]2(C)C12Cc1c(O)cc3c(c1O2)CN(C(CCC(=O)O)C(=O)O)C3=O (some centres not stated)
inactive: Potency [1] | Potency [2] | Potency [3]

CCC(C)C(=O)O[C@H]1C[C@](C)(O)[C@]23OC(C)(C)[C@H](C[C@H](OC(=O)c4ccccc4)[C@]2(COC(C)=O)[C@H]1OC(=O)C(C)CC)[C@H]3OC(C)=O (some centres not stated)
inactive: Potency [1] | Potency [2] | Potency [3]

O=C(Cc1ccc(Cl)cc1)Nc1cnccc1C(=O)O
inactive: Potency [1] | Potency [2] | Potency [3]

C=C1CC[C@H]2[C@@](C)(CCC(O)[C@@]2(C)CO)[C@@H]1/C=C/C(=C\C(=O)O)C(=O)O (some centres not stated)
inactive: Potency [1] | Potency [2] | Potency [3]

CC(=O)/C=C/C1(O)C(C)(C)CC(O)CC1(C)O (configuration not stated)
inactive: Potency [1] | Potency [2] | Potency [3]

CC1C2=CC(=O)OC2(O)CC2C1C(O)CC1C(C)(CO)CCCC21C (configuration not stated)
inactive: Potency [1] | Potency [2] | Potency [3]

COC1CC(O[C@H]2CC[C@@]3(C)C(=CC[C@]4(O)C3[C@H](O)[C@@H](O)[C@]3(C)[C@@H]([C@H](C)O)CC[C@@]34O)C2)OC(C)C1OC1CC(OC)C(OC2CC(OC)C(OC3OC(C)C(OC4OC(CO)C(O)C(O)C4O)C(OC)C3O)C(C)O2)C(C)O1 (some centres not stated)
inactive: Potency [1] | activity change, negative = viability loss [2] 1.87% [at 9.23 µM] | activity change, negative = cell killing [3] -2.18% [at 9.23 µM]

CC/C=C\CC1C(CC(=O)O)CCC1OC1OC(CO)C(O)C(O)C1O (configuration not stated)
inactive: Potency [1] | Potency [2] | Potency [3]

CC(=O)O[C@H]1C[C@@H](O)C(C)(C)C2C[C@@H](OC(C)=O)[C@@]3(C)C4=CCC(C(CO)CC(O)C5OC5(C)C)[C@]4(C)CCC3[C@]21C (some centres not stated)
inactive: Potency [1] | Potency [2] | Potency [3]

C=C1CCC2C(C)(C(=O)O)CCCC2(C)C1CC/C(C)=C\CO (configuration not stated)
inactive: Potency [1] | Potency [2] | Potency [3]

CSCC1OC(n2cnc3c(=O)[nH]cnc32)C(O)C1O (configuration not stated)
inactive: Potency [1] | Potency [2] | Potency [3]

COc1cc(-c2ccc(O)cc2)c(OC)c(O)c1C1=CC(=O)OC1CC(=O)O (configuration not stated)
inactive: Potency [1] | Potency [2] | Potency [3]

CC1=CC[C@@]2(C)CC[C@@](O)(C(C)C)[C@@H]2[C@@H](O)C1
inactive: Potency [1] | Potency [2] | Potency [3]

Cc1c(NC(=O)N2CCOCC2)ccc2c1c1ccccc1n2C(C)C
inactive: Potency [1] | Potency [2] | Potency [3]

C[C@@H]1O[C@@H](OC2C(CO)OC(OCC3OC(OC(=O)[C@]45CCC(C)(C)CC4C4=CCC6[C@@]7(C)CC[C@@H](O)[C@](C)(C(=O)O)C7CC[C@@]6(C)[C@]4(C)CC5)C(O)C(O)C3O)C(O)C2O)[C@H](O)[C@H](O)[C@H]1O (some centres not stated)
inactive: Potency [1] | activity change, negative = viability loss [2] 0.361% [at 9.23 µM] | outcome [3] inactive [at 9.23 µM]

COc1cc(/C=C/CO[C@@H]2O[C@H](CO)[C@@H](O)[C@H](O)[C@H]2O)cc(OC)c1O[C@@H]1O[C@H](CO)[C@@H](O)[C@H](O)[C@H]1O
inactive: Potency [1] | Potency [2] | Potency [3]

C[C@@H]1O[C@@H](O[C@@H]2[C@@H](O)[C@H](O[C@@H]3[C@@H](O)[C@@H](O)[C@H](O[C@H]4[C@H](OC(=O)[C@]56CCC(C)(C)C[C@H]5C5=CCC7[C@@]8(C)C[C@H](O)[C@H](O[C@@H]9O[C@H](C(=O)O)[C@@H](O)[C@H](O)[C@H]9O)[C@@](C)(CO)C8[C@H](O)C[C@@]7(C)[C@]5(C)C[C@H]6O)O[C@@H](CO)[C@@H]4O)O[C@H]3C)OC[C@H]2O)[C@H](O)[C@H](O)[C@H]1O (some centres not stated)
inactive: activity change, negative = inhibition [1] 0.349% [at 12.4 µM] | activity change, negative = viability loss [2] -3.74% [at 9.23 µM] | activity change, negative = cell killing [3] -10.6% [at 9.23 µM]

CC1(O)CCC2C(C3C1CCC3(C)O)C2(C)C (configuration not stated)
inactive: Potency [1] | Potency [2] | Potency [3]

N#CC1C(=O)N=C(c2cc(Cl)ccc2O)C=C1c1cc(OCc2ccccc2)cc(OCc2ccccc2)c1 (configuration not stated)
inactive: Potency [1] | Potency [2] | Potency [3]

CC1=CC(=O)C2C(C)(C)CCC[C@]2(C)[C@H]1CC[C@H](C)CC(=O)O (some centres not stated)
inactive: Potency [1] | Potency [2] | Potency [3]

COC(=O)[C@]1(C)CCC[C@@]2(C)[C@@H]3CC[C@@H]4C[C@@]3(CC[C@@H]21)C[C@H]4C(=O)O
inactive: Potency [1] | Potency [2] | Potency [3]

O=C(/C=C/c1ccc(O)c(O)c1)OC[C@H]1O[C@@H](OC2CCCCC2O)[C@H](O)[C@@H](O)[C@@H]1O (some centres not stated)
inactive: Potency [1] | Potency [2] | Potency [3]

COC(=O)C1=CO[C@@H](O[C@@H]2O[C@H](CO)[C@@H](O)[C@H](O)[C@H]2O)[C@@H]2[C@@H](CO)[C@@H](O)C(O)[C@H]12 (some centres not stated)
inactive: Potency [1] | Potency [2] | Potency [3]

CC1(C)[C@@H]2CC=C(CO[C@@H]3O[C@H](CO[C@@H]4OC[C@H](O)[C@H](O)[C@H]4O)[C@@H](O)[C@H](O)[C@H]3O)[C@H]1C2
inactive: Potency [1] | Potency [2] | Potency [3]

NC[C@@H]1O[C@@H](O[C@@H]2[C@@H](O[C@@H]3O[C@H](CO)[C@@H](O)[C@H]3O)[C@H](O)[C@@H](N)C[C@H]2N)[C@@H](N)[C@H](O)[C@H]1O
inactive: Potency [1] | activity change, negative = viability loss [2] 4.31% [at 9.23 µM] | outcome [3] inactive [at 9.23 µM]

CC(C)CC(c1c(O)c(C=O)c(O)c(C=O)c1O)C1CCC(C)(O)C2CC(C(C)(C)O)CCC12C (configuration not stated)
inactive: Potency [1] | Potency [2] | Potency [3]

O=C(O)Cc1cn([C@@H]2O[C@H](CO)[C@@H](O)[C@H](O)[C@H]2O[C@@H]2O[C@H](CO)[C@@H](O)[C@H](O)[C@H]2O)c2ccccc12
inactive: Potency [1] | Potency [2] | Potency [3]

CC(C)(O)C(O)C(=O)OCc1ccc(O[C@@H]2O[C@H](CO)[C@@H](O)[C@H](O)[C@H]2O)cc1 (some centres not stated)
inactive: Potency [1] | Potency [2] | Potency [3]

CC1(C)CCC[C@]2(C)C1CC=C(CO)[C@H]2CC/C(=C/CO)CO (some centres not stated)
inactive: Potency [1] | Potency [2] | Potency [3]

CC(=O)c1ccc(O[C@@H]2O[C@H](CO[C@@H]3OC[C@@H](O)[C@H](O)[C@H]3O)[C@@H](O)[C@H](O)[C@H]2O)cc1
inactive: Potency [1] | Potency [2] | Potency [3]

Cn1cc(Nc2cnccc2C(=O)O)c2cccnc21
inactive: Potency [1] | Potency [2] | Potency [3]

CC(C)C1NC(=O)C(CC2(O)c3ccccc3N3C(=O)C(Cc4ccccc4)NC32)NC1=O (configuration not stated)
inactive: Potency [1] | Potency [2] | Potency [3]

C/C=C1/[C@H](O[C@@H]2O[C@H](CO)[C@@H](O)[C@H](O)[C@H]2O)OC=C(C(=O)OC)[C@H]1CC(=O)OCCc1ccc(OC(=O)C[C@@H]2C(C(=O)OC)=CO[C@@H](O[C@@H]3O[C@H](CO)[C@@H](O)[C@H](O)[C@H]3O)/C2=C/C)cc1
inactive: Potency [1] | activity change, negative = viability loss [2] -12% [at 9.23 µM] | activity change, negative = cell killing [3] -15% [at 9.23 µM]

CC(=O)O[C@@H]1C(O)C[C@@]2(C)C(CC[C@@H](C)C23Cc2c(O)cc4c(c2O3)CNC4=O)C1(C)C (some centres not stated)
inactive: Potency [1] | Potency [2] | Potency [3]

O=C(OC[C@H]1O[C@@H](Oc2ccccc2COC(=O)C2(O)C=CCCC2O)[C@H](O)[C@@H](O)[C@@H]1O)c1ccccc1 (some centres not stated)
inactive: Potency [1] | Potency [2] | Potency [3]

C[C@H]1CC[C@H]2[C@@H](C=C[C@@](C)(O)[C@]2(C)C(=O)CCO)C1
inactive: Potency [1] | Potency [2] | Potency [3]

O=C(O)/C=C/c1ccc(O[C@@H]2O[C@H](CO)[C@@H](O)[C@H](O)[C@H]2O)cc1
inactive: Potency [1] | Potency [2] | Potency [3]

C=CCc1cc(OC)c(OC(C)C(O)c2ccc(O)c(OC)c2)c(OC)c1 (configuration not stated)
inactive: Potency [1] | Potency [2] | Potency [3]

CC1(C)CC[C@]2(C(=O)O)CC[C@]3(C)C(=CCC4[C@@]5(C)CC[C@H](O)C(C)(C)C5CC[C@]43C)C2C1 (some centres not stated)
inactive: Potency [1] | Potency [2] | Potency [3]

C=C1[C@@H]2CC[C@@]3(C)[C@H](c4ccoc4)OC(=O)C[C@]13O[C@H]1CC(=O)C(C)(C)[C@H](C(O)C(=O)OC)[C@]12C (some centres not stated)
inactive: Potency [1] | Potency [2] | Potency [3]
